PubChem BioAssay AID1159580 (chemical genetic matrix, 2015)
Screen size: about 5,500 compounds; about 2,000 (36%) were called active. Inconclusive results (about 18%) are left out. Cut-off read from the data, not from the text of the source: active = normalized growth mostly below about 0.91 (no sharp cut-off); inconclusive = no clear call, values can overlap the other calls; inactive = mostly above about 0.92. Some of the results follow.

Assay: chemical genetic growth profiling, strain panel (AID 1159580);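 note: tested at 20 µM; growth read once vehicle control cultures reached saturation at 30 °C; 1 = growth at the plate median or of vehicle wells; lower values mean less growth of the strain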
Settings: growth OD

Measured: normalized growth

CN1CCCN=C1COC(=O)C(O)(c1ccccc1)C1CCCCC1 (configuration not stated)
inactive: S. cerevisiae deletion strains, locus YJR075W, strain HOC1, active compounds read low 0.993 | S. cerevisiae deletion strains, locus YKL009W, strain mrt4, active compounds read low 0.999 | S. cerevisiae deletion strains, locus YKL068W, active compounds read low 0.989 | S. cerevisiae deletion strains, locus YKL085W, strain MDH1 (second series), active compounds read low 1 | S. cerevisiae deletion strains, locus YKL085W, strain MDH1, active compounds read low 1 | S. cerevisiae deletion strains, locus YKL160W, strain elf1, active compounds read low 0.998 | S. cerevisiae deletion strains, locus YKL190W, strain CNB1, active compounds read low 0.997 | S. cerevisiae deletion strains, locus YKR001C, strain vps1, active compounds read low 0.975 | S. cerevisiae deletion strains, locus YKR026C, strain gcn3, active compounds read low 0.997 | S. cerevisiae deletion strains, locus YKR091W, strain srl3, active compounds read low 1 | S. cerevisiae deletion strains, locus YLL001W, strain dnm1, active compounds read low 0.989 | S. cerevisiae deletion strains, locus YLL026W, active compounds read low 0.991 | S. cerevisiae deletion strains, locus YLL041C, strain sdh2, active compounds read low 0.998 | S. cerevisiae deletion strains, locus YLR027C, strain aat2, active compounds read low 0.993 | S. cerevisiae deletion strains, locus YLR039C, strain RIC1, active compounds read low 1.02 | S. cerevisiae deletion strains, locus YLR058C, strain SHM2, active compounds read low 1.01 | S. cerevisiae deletion strains, locus YLR102C, strain apc9, active compounds read low 0.993 | S. cerevisiae deletion strains, locus YLR113W, strain HOG1, active compounds read low 1.01 | S. cerevisiae deletion strains, locus YLR221C, strain rsa3, active compounds read low 0.992 | S. cerevisiae deletion strains, locus YLR258W, strain gsy2, active compounds read low 1 | S. cerevisiae deletion strains, locus YLR262C, strain YPT6 (second series), active compounds read low 0.988 | S. cerevisiae deletion strains, locus YLR262C, strain YPT6, active compounds read low 1.02 | S. cerevisiae deletion strains, locus YLR268W, strain sec22, active compounds read low 0.971 | S. cerevisiae deletion strains, locus YLR320W, strain mms22, active compounds read low 1.01 | S. cerevisiae deletion strains, locus YLR330W, strain CHS5, active compounds read low 1.01 | S. cerevisiae deletion strains, locus YLR342W, strain FKS1 (second series), active compounds read low 1.02 | S. cerevisiae deletion strains, locus YLR342W, strain FKS1, active compounds read low 1 | S. cerevisiae deletion strains, locus YLR357W, strain rsc2, active compounds read low 0.976 | S. cerevisiae deletion strains, locus YLR370C, strain arc18, active compounds read low 0.992 | S. cerevisiae deletion strains, locus YLR371W, strain rom2, active compounds read low 0.993 | S. cerevisiae deletion strains, locus YLR384C, strain iki3, active compounds read low 0.982 | S. cerevisiae deletion strains, locus YLR418C, strain cdc73, active compounds read low 0.973 | S. cerevisiae deletion strains, locus YML016C, strain PPZ1, active compounds read low 1.01 | S. cerevisiae deletion strains, locus YML032C, strain rad52, active compounds read low 0.979 | S. cerevisiae deletion strains, locus YML120C, strain ndi1, active compounds read low 1 | S. cerevisiae deletion strains, locus YML124C, strain tub3, active compounds read low 0.992 | S. cerevisiae deletion strains, locus YMR058W, strain fet3, active compounds read low 0.95 | S. cerevisiae deletion strains, locus YMR078C, strain ctf18, active compounds read low 0.992 | S. cerevisiae deletion strains, locus YMR125W, strain sto1, active compounds read low 0.992 | S. cerevisiae deletion strains, locus YMR129W, active compounds read low 0.995 | S. cerevisiae deletion strains, locus YMR205C, strain PFK2, active compounds read low 0.993 | S. cerevisiae deletion strains, locus YMR223W, strain ubp8, active compounds read low 1 | S. cerevisiae deletion strains, locus YMR231W, strain pep5, active compounds read low 0.99 | S. cerevisiae deletion strains, locus YMR263W, strain SAP30, active compounds read low 1.01 | S. cerevisiae deletion strains, locus YMR307W, strain GAS1, active compounds read low 1.03 | S. cerevisiae deletion strains, locus YNL067W, strain RPL9B, active compounds read low 0.992 | S. cerevisiae deletion strains, locus YNL071W, strain lat1, active compounds read low 0.994 | S. cerevisiae deletion strains, locus YNL128W, strain TEP1, active compounds read low 1.01 | S. cerevisiae deletion strains, locus YNL153C, strain GIM3, active compounds read low 1 | S. cerevisiae deletion strains, locus YNL183C, strain NPR1, active compounds read low 0.947 | S. cerevisiae deletion strains, locus YNL209W, strain ssb2, active compounds read low 0.99 | S. cerevisiae deletion strains, locus YNL233W, strain BNI4, active compounds read low 0.998 | S. cerevisiae deletion strains, locus YNL248C, strain rpa49, active compounds read low 0.993 | S. cerevisiae deletion strains, locus YNL250W, strain rad50, active compounds read low 0.988 | S. cerevisiae deletion strains, locus YNL271C, strain bni1, active compounds read low 0.987 | S. cerevisiae deletion strains, locus YNL298W, strain CLA4, active compounds read low 0.994 | S. cerevisiae deletion strains, locus YNL307C, strain MCK1, active compounds read low 0.981 | S. cerevisiae deletion strains, locus YNL322C, strain KRE1 (second series), active compounds read low 1 | S. cerevisiae deletion strains, locus YNL322C, strain KRE1, active compounds read low 1 | S. cerevisiae deletion strains, locus YNR049C, strain mso1, active compounds read low 0.994 | S. cerevisiae deletion strains, locus YNR052C, strain pop2, active compounds read low 0.999 | S. cerevisiae deletion strains, locus YOL006C, strain TOP1, active compounds read low 1.04 | S. cerevisiae deletion strains, locus YOL012C, strain htz1 0.733 | S. cerevisiae deletion strains, locus YOL147C, strain pex11, active compounds read low 0.99 | S. cerevisiae deletion strains, locus YOR001W, strain rrp6, active compounds read low 1.01 | S. cerevisiae deletion strains, locus YOR061W, strain CKA2, active compounds read low 1.01 | S. cerevisiae deletion strains, locus YOR069W, strain VPS5, active compounds read low 1.01 | S. cerevisiae deletion strains, locus YOR070C, strain gyp1, active compounds read low 1.01 | S. cerevisiae deletion strains, locus YOR080W, strain dia2, active compounds read low 0.996 | S. cerevisiae deletion strains, locus YOR083W, strain WHI5, active compounds read low 0.995 | S. cerevisiae deletion strains, locus YOR106W, strain vam3, active compounds read low 1.01 | S. cerevisiae deletion strains, locus YOR136W, strain idh2, active compounds read low 0.991 | S. cerevisiae deletion strains, locus YOR144C, strain elg1, active compounds read low 0.991 | S. cerevisiae deletion strains, locus YOR184W, strain ser1, active compounds read low 1 | S. cerevisiae deletion strains, locus YOR231W, strain MKK1, active compounds read low 1 | S. cerevisiae deletion strains, locus YOR265W, strain rbl2, active compounds read low 0.984 | S. cerevisiae deletion strains, locus YOR270C, strain vph1, active compounds read low 1.02 | S. cerevisiae deletion strains, locus YOR290C, strain snf2, active compounds read low 1.02 | S. cerevisiae deletion strains, locus YOR316C, strain cot1, active compounds read low 1 | S. cerevisiae deletion strains, locus YPL051W, strain arl3, active compounds read low 0.997 | S. cerevisiae deletion strains, locus YPL055C, strain LGE1, active compounds read low 0.998 | S. cerevisiae deletion strains, locus YPL078C, strain atp4, active compounds read low 0.998 | S. cerevisiae deletion strains, locus YPL106C, strain sse1, active compounds read low 0.989 | S. cerevisiae deletion strains, locus YPL240C, strain hsp82, active compounds read low 0.991 | S. cerevisiae deletion strains, locus YPL241C, strain CIN2, active compounds read low 1.01 | S. cerevisiae deletion strains, locus YPL256C, strain CLN2, active compounds read low 0.992 | S. cerevisiae deletion strains, locus YPR119W, strain clb2, active compounds read low 0.993 | S. cerevisiae deletion strains, locus YPR141C, strain kar3, active compounds read low 0.994 | S. cerevisiae deletion strains, locus YPR163C, strain tif3, active compounds read low 0.991 | S. cerevisiae deletion strains, locus YPR167C, strain met16, active compounds read low 0.987 | S. cerevisiae deletion strains, strain wtn01, active compounds read low 0.966 | S. cerevisiae strains, strain wild type, active compounds read low 1
